# Test results published in the supplement of paper PMC6555819.
# Key:
# Test in all cases: PBM binding z-score (relative to random genomic background probes); higher = stronger binding; sequences stand for … in GC…GCGATTGACAGCGTAGAATGAAGG
# [1] = tested on: FXR:RXRa (NR concentration 270 nM, RXRa partner concentration 90 nM)
# In short: (§1)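 Scanned fluorescence from custom Agilent 4×180K protein-binding microarrays was regression-normalized. Binding z-scores use random background probes as reference. Ligand-free nuclear receptor dimers were incubated on the arrays for 1 h and detected with antibodies against each partner (one per run).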
# [2] = tested on: LXRa:RXRa (NR concentration 270 nM, RXRa partner concentration 90 nM)
# In short: as §1
# [3] = tested on: LXRa homodimer (NR concentration 270 nM)
# In short: as §1
# [4] = tested on: LXRb:RXRa (NR concentration 270 nM, RXRa partner concentration 90 nM)
# In short: as §1
# [5] = tested on: LXRb homodimer (NR concentration 270 nM)
# In short: as §1
# [6] = tested on: PPARa:RXRa (NR concentration 270 nM, RXRa partner concentration 90 nM)
# In short: as §1
# [7] = tested on: PPARg:RXRa (NR concentration 180 nM, RXRa partner concentration 90 nM)
# In short: as §1
# [8] = tested on: PPARg:RXRa 270nM:90nM, anti-RXR (NR concentration 270 nM, RXRa partner concentration 90 nM)
# In short: as §1
# [9] = tested on: PPARg:RXRa 30nM:10nM, anti-RXR (NR concentration 30 nM, RXRa partner concentration 10 nM)
# In short: as §1
# [10] = tested on: PPARg:RXRa 90nM:30nM, anti-RXR (NR concentration 90 nM, RXRa partner concentration 30 nM)
# In short: as §1
Sequence,PBM binding z-score [1],PBM binding z-score [2],PBM binding z-score [3],PBM binding z-score [4],PBM binding z-score [5],PBM binding z-score [6],PBM binding z-score [7],PBM binding z-score [8],PBM binding z-score [9],PBM binding z-score [10]
ATCGAAAGGTCGAAGGTGAGTAAACCCACCCGAA,4.69,3.83,0.284,3.05,0.315,4.88,4.96,5.19,1.91,4.14
CCTACTGGGCCAAAAAGGTCCTTGATGCCGATAA,-0.386,-0.565,-0.584,-0.39,-0.811,0.631,0.195,0.889,-0.0812,0.211
CGTCCATGGTCAGCAGGTCAGTGAAAGCGACGTG,0.175,-0.104,-0.348,-0.0301,-0.987,0.781,-0.0482,-0.0239,-0.823,-0.464
AGAATGAGGTTACCAAAGATCAGGCAAACGCTTG,1.67,5.94,-0.392,3.24,-0.531,3.41,2.77,2.57,0.868,1.84
ACTAGCAGGCCAAGTTTGGGTTACTCAAACAAAG,-0.336,-0.429,-0.394,-0.296,-0.552,-0.051,-0.32,-0.325,-0.354,-0.657
GCTAACAGGCCATTTGGGTCACTCAATGACGGGC,0.418,0.268,-0.00824,0.389,-0.169,1.73,0.912,0.349,-0.624,-0.263
ATCGAAAGGTCGACGAGGTGAGTATACACCGTTT,4.62,3.32,-0.0538,2.73,0.533,4.52,2.85,3.18,1.02,2.34
TAGCCTAGGTCATGGGCCACTATACCACGCGAAC,4.16,3.63,0.886,2.81,0.0878,4.15,4.04,4.19,1.48,3.31
TCTAGCAGGCCAGAGGGTCTCTCAAGAGGTACGG,-1.4,-0.676,-0.763,-0.66,-1.71,-0.298,0.13,0.975,1.38,1.06
CGAACTAGGTCAATGACAGGACAGTGAATAGTAA,2.8,2.36,0.289,1.59,0.0362,4.34,7.1,6.02,3.52,5.51
CGTGCAAGGTCAAGGTCAGTGAAAGAGACTCGAA,7.71,5.78,1.12,4.86,0.639,6.13,6.66,6.55,2.87,5.51
ATCTCTAGGTAACATGTTCAGTGAAAGAGAGGAC,0.248,0.254,-0.139,0.402,0.902,0.519,1.15,1.25,0.432,1.07
TATACAGGGTCAAAGGCGAGAGTACGAATGTCGA,7.01,6.18,2.21,4.53,2.51,6.19,7.72,6.81,3.94,6.47
TCATATAGGTAAAAGGTGCAAGTCGGTGTGGTAA,1.29,1.09,0.188,1.25,0.0143,3.34,5.37,5.97,5.85,6.52
TTACTAAGGTGAGCTGAGGTCGTTGATCCAACTC,2.26,1.54,-0.344,1.04,-0.663,1.97,0.363,1.26,0.174,0.711
CTTACTGGGCCAAGGTCATTGATCAGTCAAAGCA,3.38,3.5,1.27,3.15,0.239,4.7,6.21,5.67,3.67,5.42
GAGACAGGGTCAAGGCCAGAGTACGCGTATTGAT,6.57,3.62,-0.408,3.43,-0.789,5.24,4.71,4.73,1.4,3.22
CGTCCAGGGTCAGCAGGTCAGTGAAAGCGACGTG,5.44,3.06,-0.214,3.1,-0.458,5.11,4.16,4.41,0.684,2.92
GCTGCTAGGTCAGGTTGGTCAGGTAACGGGTACG,1.37,0.789,-0.109,0.63,0.124,1.5,0.626,0.972,-0.553,0.573
GGAACGATGGCAAAGTTGATAGCATCTGTCGACG,-0.553,-0.632,-0.475,-0.708,-0.97,0.994,1.79,3.3,1.16,2.88
ACTATTAGTTGACTTAGGGCTACCGATACGACGC,0.0661,-0.121,-0.0225,-0.352,0.601,-0.131,0.862,-0.0974,0.182,-0.112
TTACCAAGGTGAGCTGAGGTCGTAGATCCAACTC,2.54,0.614,-0.687,0.401,-1.29,1.78,0.268,0.85,-0.191,0.588
ACTACAGGGTCATCGTAGGCCAGAGTACGCACAG,6.89,5.5,0.216,4.08,0.987,5.89,5.88,5.25,2.32,3.77
CCGACAGGGGCAAGGTTACCATAACGCACAGCCA,0.485,0.975,-0.0477,0.737,-0.848,1.49,1.32,0.765,0.0629,0.378
